# Test system: T1, AMPK-alpha2
# T1 construct: gene PRKAA2
# Conditions: concentration: 1 μM, replicates: in singlicate; n = 1
# 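Also: KINOMEscan kinase panel screen.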
row,SMILES,%Inh
1,C[C@@H](Oc1cc(-n2cnc3cc(-c4ccnc(NCCS(C)(=O)=O)c4)ccc32)sc1C(N)=O)c1ccccc1Cl [GSK907232],0%
2,CN1CCN(Cc2cccc(-c3ccc4c(Nc5ccc(Oc6ccccc6)cc5)ccnc4c3)c2)CC1 [GW578342],0%
3,Cc1ccc(S(=O)(=O)Nc2ccc(Nc3nccc(Nc4cccc5[nH]ncc45)n3)cc2)cc1 [GSK581271],0%

# Test system: ANKK1
# Conditions: concentration: 1 μM, replicates: in singlicate; n = 1
row,SMILES,%Inh
1,Cl.c1ccc(-c2ccc3c(Nc4ccc5[nH]ccc5c4)ccnc3c2)nc1 [GW440138],11%
2,Nc1n[nH]c2cnc(-c3ccccc3)cc12 [SB-642124],23%
3,CN(C)Cc1ccc(-c2ccc3c(Nc4ccc(Oc5ccccn5)cc4)ccnc3c2)o1 [GW567148],0%
4,CC(C)(C)c1ccc2nccc(Nc3cccc(O)c3)c2c1 [GW856795],0%
5,O=c1[nH]cc(-c2ccc(N3CCOCC3)cc2)c2sc(-c3cn[nH]c3)cc12 [GSK2276055],21%
6,O=C(Nc1n[nH]c2cc(-c3ccoc3)ccc12)C1CC1 [SB-738481],23%
7,CC(=O)N1CCN(c2ccc(Nc3nccc(-c4sc(C(C)C)nc4-c4cccc(NS(=O)(=O)c5cccc(Cl)c5)c4)n3)cn2)CC1 [GSK1660437],7%
8,COc1cc2c(cc1OCCN1CCNCC1)ncc1c3ccc(C#N)cc3[nH]c21,37%
9,CNC(=O)c1ccccc1Nc1nc(Nc2ccc(N3CCOCC3)cc2)ncc1Cl.Cl [GSK1576028],12%
10,Oc1cc(Nc2ccnc3cc(I)ccc23)ccc1F [GW552771],0%
11,COc1cccc(C2=C(Nc3ccc(Cl)c(C(=O)O)c3)C(=O)NC2=O)c1 [SB-390769],99.4%
12,O=C(Nc1cccc(-c2nn3ccccc3c2-c2ccnc(Nc3cccc(F)c3)n2)c1)c1c(F)ccc(F)c1Cl [GSK357952],2%
13,O=C(Nc1cccc(Oc2ccc3nc(NC(=O)C4CC4)cn3n2)c1)c1ccccc1C(F)(F)F,1%
14,CSc1cccc2c(-c3ccncn3)c(-c3ccc(F)cc3)nn12 [GW514786],0%
15,Cn1cc(-c2[nH]c3cc(NC(=O)[C@H](N)C4CCCCC4)cc4c3c2C=NNC4=O)cn1,95.7%
16,COc1ccc(CNC(=O)NC2CCN(c3ccnc(Nc4ccc(F)cc4)n3)CC2)cc1 [GSK1379788],0%

row,SMILES,%Inh
1,COc1cccc(NC(=O)NC2CCN(c3ccnc(Nc4cc(OC)c(OC)c(OC)c4)n3)C2)c1 (stereo not shown) [GSK1379763],40%
2,O=C(Nc1n[nH]c2nc(-c3ccc(O)cc3)ccc12)C1CC1 [SB-710363],0%
3,CN1CCN(CCCNc2nccc(-c3c(-c4ccc(F)cc4)nn4cc(C(F)(F)F)ccc34)n2)CC1 [GW621581],0%
4,c1ccc(-c2n[nH]cc2Nc2ccnc3ccccc23)nc1 [GW694077],75%
5,CCc1ccc(-c2ccc3c(c2)-c2c(cnn2C)S(=O)(=O)N3C)cc1,0%
6,NCCCC(NC(=O)c1cc(Br)c(-c2ccnc3[nH]ccc23)s1)c1ccccc1.O=C(O)C(F)(F)F.O=C(O)C(F)(F)F (stereo not shown) [GSK1287544],0%
7,Nc1ncc(-c2cccnc2)c2scc(-c3ccc4c(c3)CCN4C(=O)Cc3ccccc3)c12 [GSK683281],19%
8,Cl.c1ccc(-c2ccc3c(Nc4ccc5[nH]ncc5c4)ccnc3c2)nc1 [GW440137],14%
9,Cc1ccc(C)c(NC(=O)NC2CCN(c3ccnc(Nc4ccc(F)cc4)n3)C2)c1 (stereo not shown) [GSK1379720],0%
10,COc1cc(Nc2nccc(-c3c(-c4cccc(NC(=O)c5c(F)cccc5F)c4)nn4ccccc34)n2)cc(OC)c1OC [GSK323521],13%
11,Fc1ccc(-c2ncn(C3CCNCC3)c2-c2ccnc(Oc3ccc(-c4ccccc4)cc3)n2)cc1 [SB-245391],7%
12,COc1cc(Nc2ncc3c(C)nc(-c4cc5ccccc5[nH]4)n3n2)cc(OC)c1OC [GW869516],0%
13,Clc1ccc(-c2nn3ncccc3c2-c2ccnc(Nc3ccc4c(c3)OCCO4)n2)cc1 [GW829116],0%
14,c1ccc(-c2cnc3nccnn23)cc1 [AH20685],0%
15,O=C(Nc1ccccc1F)NC1CCN(c2ccnc(Nc3ccc(F)cc3)n2)CC1 [GSK1379800],1%

# — PMC5540273 (PLoS ONE, 2017)
